Test [1] in a line: compounds binding Alexa647 anti-His antibody – biochemical, small-molecule microarray, 635 nm fluorescence, artefact control for SMM control protein annotation, primary screen (AID 1128).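 Note: score merges feature fluorescence with signal-to-noise for each printed compound spot.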 The conditions noted are these: higher = more signal.
The test system of test [2] is Human papillomavirus type 1a E7 protein (residues 1-88). Put plainly: HPV1a E7 small-molecule binders, primary screen, biochemical, small-molecule microarray, residues 1-88, 635 nm (AID 1129). The conditions noted are these: small-molecule microarray binding, fluorescence 635 nm; higher = more signal.
Test [3] addresses Focal adhesion kinase 1 (Homo sapiens) (UniProt Q05397). Put plainly: PTK2 protein binding on printed compound slides – biochemical, small-molecule microarray, 635/667 nm fluorescence, BSA, DTT, primary screen (AID 1130).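 Note: composite of spot emission at 667 nm and signal to noise over triplicate slides.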 The conditions noted are these: 635 nm fluorescence, higher = more signal.
Test [4] concerns Fibrinogen (Alexa647-labelled). Put plainly: Alexa647-fibrinogen binding to printed small molecules – biochemical, small-molecule microarray, 635/667 nm fluorescence, artefact control for SMM control-protein annotation, profiling panel (AID 1131).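 Note: z-score merges 667 nm fluorescence with per-spot signal-to-noise over triplicate slides.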 The conditions noted are these: fibrinogen-A647 binding fluorescence, higher = more signal.
The target of test [5] is Follistatin (Homo sapiens) (UniProt P19883). Put plainly: FST protein binding to printed compounds – biochemical, small-molecule microarray, 635/667 nm fluorescence, primary screen (AID 1132). The conditions noted are these: 635 nm fluorescence, higher = more signal.
Test [6] addresses Fibroblast growth factor 2 (Homo sapiens) (UniProt P09038). Put plainly: basic fibroblast growth factor binding to printed compounds – biochemical, small-molecule microarray, 635/667 nm fluorescence, primary screen (AID 1133). As to conditions: FGF2, fluorescence 635/667, higher = more signal.
Test [7] in a line: JC-1 mitochondrial potential readout, lung cancer cells – cell-based, A549, JC-1 fluorescence, basal, 24 h, 100 nL, profiling panel (AID 1138).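 Note: A549 lung adenocarcinoma cells under basal conditions with no added stimulus; test concentration not given here.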 As to conditions: higher = more signal.
The test system of another test is Lefty1. Put plainly: Lefty1 protein binding to printed compounds – biochemical, small-molecule microarray, 635/667 nm fluorescence, primary screen (AID 1139). The conditions noted are these: fluorescence 635/667, higher = more signal.
In test [8] the test system is wheat germ agglutinin (Triticum aestivum), Alexa647-labelled. Put plainly: Alexa647-WGA lectin binding to printed small molecules – biochemical, small-molecule microarray, 635/667 nm fluorescence, artefact control for SMM control-protein annotation, profiling panel (AID 1140).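 Note: score merges 667 nm feature emission with signal to noise over triplicate slides.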 As to conditions: WGA-A647 binding, 635 nm fluorescence, higher = more signal.
Test [9] addresses Luciferin 4-monooxygenase (Photinus pyralis) (UniProt P08659). Put plainly: inhibition of purified Photinus pyralis luciferase – biochemical, luminescence, purified enzyme, 2006 set, primary screen (AID 1141).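 Note: cell-free assay with purified firefly luciferase at 100 ng per well in PBS; test concentration not given here.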 As to conditions: purified firefly luciferase, SteadyGlo luminescence, 30 min; higher = more signal, called active from +8 up or from −8 down.
Test [10] concerns Wnt5a (protein binding on small-molecule microarray). The test is described as follows: small molecules binding Wnt5a protein – biophysical, small-molecule microarray, 635/667 nm fluorescence, primary screen (AID 1142).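 Note: fluorescence read at 667 nm with signal to noise per printed feature.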 The conditions noted are these: 635 nm fluorescence, higher = more signal.
The nature of test [11]: ATP-based viability of Huh7 replicon cells – cell-based, CellTiter-Glo luminescence, basal, 48 h, cytotoxicity control for HCV replication inhibitor project, primary screen (AID 1143).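 Note: Huh7 hepatoma cells carrying a hepatitis C replication reporter with no stimulus; test concentration not given here.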 The conditions noted are these: higher = more signal, called active from +8 up or from −8 down. Background: A replicon is a self-replicating genome or part of one, used to study replication in cells.

Test [12] in a line: Pseudomonas biofilm growth suppression – PAO1 strain, BacTiter-Glo luminescence, LB-PBS, primary screen (AID 1144). The conditions noted are these: P. aeruginosa PAO1 biofilm, 12 h, higher = more signal.
A short description of test [13]: basal CRE-LacZ reporter activity in PC12 – cell-based, unstimulated, primary screen (AID 1145). The conditions noted are these: no forskolin, luminescence, 4.5 h, higher = more signal, called active from +8 up or from −8 down.
The nature of test [14]: forskolin-driven CRE-LacZ activity in PC12 – cell-based, CRE-LacZ reporter, forskolin-stimulated, primary screen (AID 1146).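 Note: PC12 cells with 6xCRE LacZ reporter stimulated by forskolin 10 µM; beta-galactosidase reporter signal reflecting CREB driven transcription.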 As to conditions: luminescence, 4.5 h, higher = more signal, called active from +8 up or from −8 down.
Test [15] has as its target Streptavidin (Streptomyces avidinii) (UniProt P22629). The test is described as follows: compounds binding control protein streptavidin – biophysical, small-molecule microarray, 635/667 nm fluorescence, artefact control for SMM compound annotation, primary screen (AID 1147).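 Note: signal reflects streptavidin binding to arrayed compounds as a control protein.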 The conditions noted are these: higher = more signal.
A short description of test [16]: probe aInhba binding on compound microarray – biochemical, small-molecule microarray, 635/667 nm fluorescence, primary screen (AID 1148).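 Note: score merges 667nm spot fluorescence with signal-to-noise for antibody binding to printed compounds.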 The conditions noted are these: higher = more signal.
The target in test [17] is Torsin-1A (Homo sapiens) (UniProt O14656). The test is described as follows: TOR1A wild-type binding on microarray – cell lysate, small-molecule microarray, lysate, 635/667 nm, primary screen (AID 1149). As to conditions: COS7 hTOR1A-WT lysate, 635 nm fluorescence, higher = more signal.
Test [18] has the same target. The test is described as follows: torsin A mutant lysate binding on microarrays – cell lysate, small-molecule microarray, COS7 lysate, 635/667 nm fluorescence, primary screen (AID 1150).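 Note: score pools 667 nm emission and signal to noise measuring lysate protein binding.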 The conditions noted are these: COS7 hTOR1A mutant lysate, 635 nm fluorescence, higher = more signal.
Test [19] relates to Sonic hedgehog protein (Shh). Put plainly: Sonic hedgehog microarray binding compounds – biochemical, small-molecule microarray, 635/667 nm fluorescence, primary screen (AID 1151).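 Note: Shh protein binding to compounds spotted on small-molecule microarray slides; score combines spot fluorescence intensity with signal-to-noise across triplicate slides.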 As to conditions: 635 nm fluorescence, higher = more signal.

The source made the active and inactive calls. Unless noted, the rule behind the calls is not given here.

Chain of Torsin-1A (Homo sapiens) (O14656 whole entry, looked up): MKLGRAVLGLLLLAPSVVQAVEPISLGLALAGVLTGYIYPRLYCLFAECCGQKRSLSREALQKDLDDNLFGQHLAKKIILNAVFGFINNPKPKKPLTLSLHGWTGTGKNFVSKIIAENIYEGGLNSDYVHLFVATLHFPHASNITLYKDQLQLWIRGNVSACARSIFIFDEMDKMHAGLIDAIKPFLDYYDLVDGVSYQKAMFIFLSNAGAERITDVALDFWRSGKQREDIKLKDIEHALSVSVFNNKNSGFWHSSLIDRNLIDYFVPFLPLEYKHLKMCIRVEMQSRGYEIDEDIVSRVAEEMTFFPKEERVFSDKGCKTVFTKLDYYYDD
Chain of Follistatin (Homo sapiens) (P19883 whole entry, looked up): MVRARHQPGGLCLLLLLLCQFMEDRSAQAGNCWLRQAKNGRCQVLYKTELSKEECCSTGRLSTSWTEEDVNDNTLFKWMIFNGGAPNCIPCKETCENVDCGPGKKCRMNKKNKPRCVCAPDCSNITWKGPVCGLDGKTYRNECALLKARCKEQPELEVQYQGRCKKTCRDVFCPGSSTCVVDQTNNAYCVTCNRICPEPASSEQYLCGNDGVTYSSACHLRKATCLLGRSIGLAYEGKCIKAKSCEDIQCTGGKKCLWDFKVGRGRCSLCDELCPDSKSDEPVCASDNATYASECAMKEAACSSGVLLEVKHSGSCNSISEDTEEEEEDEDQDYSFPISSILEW
Chain of Focal adhesion kinase 1 (Homo sapiens) (Q05397 whole entry, looked up): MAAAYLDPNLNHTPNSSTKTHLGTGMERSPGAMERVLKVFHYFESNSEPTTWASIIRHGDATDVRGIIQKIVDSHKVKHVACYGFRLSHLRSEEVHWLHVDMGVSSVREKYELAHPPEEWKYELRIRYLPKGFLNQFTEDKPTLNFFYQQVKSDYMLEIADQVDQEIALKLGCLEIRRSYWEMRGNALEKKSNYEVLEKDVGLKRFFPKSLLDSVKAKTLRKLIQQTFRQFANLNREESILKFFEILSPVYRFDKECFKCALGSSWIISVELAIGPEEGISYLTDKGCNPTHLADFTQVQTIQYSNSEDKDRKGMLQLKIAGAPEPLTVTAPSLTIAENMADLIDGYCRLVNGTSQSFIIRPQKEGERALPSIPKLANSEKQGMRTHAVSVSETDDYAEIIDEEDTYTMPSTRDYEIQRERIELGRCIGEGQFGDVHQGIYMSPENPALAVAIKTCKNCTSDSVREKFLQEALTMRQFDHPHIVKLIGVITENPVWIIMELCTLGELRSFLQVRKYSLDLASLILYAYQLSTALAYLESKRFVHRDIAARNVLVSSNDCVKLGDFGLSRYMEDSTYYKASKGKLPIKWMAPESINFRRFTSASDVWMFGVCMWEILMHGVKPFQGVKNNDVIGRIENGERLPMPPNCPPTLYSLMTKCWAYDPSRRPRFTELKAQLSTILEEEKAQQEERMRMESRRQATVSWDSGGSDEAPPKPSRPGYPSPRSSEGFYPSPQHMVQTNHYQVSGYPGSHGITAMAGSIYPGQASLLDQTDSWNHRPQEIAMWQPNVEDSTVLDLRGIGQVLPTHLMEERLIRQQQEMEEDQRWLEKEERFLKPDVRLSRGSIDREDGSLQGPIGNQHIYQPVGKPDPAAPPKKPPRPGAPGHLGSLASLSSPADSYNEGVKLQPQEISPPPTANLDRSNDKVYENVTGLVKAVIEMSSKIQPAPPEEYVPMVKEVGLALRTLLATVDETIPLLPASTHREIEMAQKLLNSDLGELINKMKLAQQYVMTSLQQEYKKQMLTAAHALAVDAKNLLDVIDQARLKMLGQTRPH
Chain of Fibroblast growth factor 2 (Homo sapiens) (P09038 whole entry, looked up): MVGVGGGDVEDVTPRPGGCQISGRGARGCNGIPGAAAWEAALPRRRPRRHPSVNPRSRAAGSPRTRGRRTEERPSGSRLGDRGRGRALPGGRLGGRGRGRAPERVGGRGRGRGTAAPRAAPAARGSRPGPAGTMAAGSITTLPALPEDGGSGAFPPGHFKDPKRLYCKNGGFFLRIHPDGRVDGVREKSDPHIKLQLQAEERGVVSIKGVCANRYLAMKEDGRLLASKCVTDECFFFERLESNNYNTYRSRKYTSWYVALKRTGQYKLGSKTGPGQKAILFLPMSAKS
Chain of Streptavidin (Streptomyces avidinii) (P22629 whole entry, looked up): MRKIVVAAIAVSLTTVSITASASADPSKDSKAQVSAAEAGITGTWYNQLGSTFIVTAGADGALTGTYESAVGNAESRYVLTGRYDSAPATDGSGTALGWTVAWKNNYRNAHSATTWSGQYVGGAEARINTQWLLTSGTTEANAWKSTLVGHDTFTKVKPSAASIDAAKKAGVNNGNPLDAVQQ
Chain of Luciferin 4-monooxygenase (Photinus pyralis) (P08659 whole entry, looked up): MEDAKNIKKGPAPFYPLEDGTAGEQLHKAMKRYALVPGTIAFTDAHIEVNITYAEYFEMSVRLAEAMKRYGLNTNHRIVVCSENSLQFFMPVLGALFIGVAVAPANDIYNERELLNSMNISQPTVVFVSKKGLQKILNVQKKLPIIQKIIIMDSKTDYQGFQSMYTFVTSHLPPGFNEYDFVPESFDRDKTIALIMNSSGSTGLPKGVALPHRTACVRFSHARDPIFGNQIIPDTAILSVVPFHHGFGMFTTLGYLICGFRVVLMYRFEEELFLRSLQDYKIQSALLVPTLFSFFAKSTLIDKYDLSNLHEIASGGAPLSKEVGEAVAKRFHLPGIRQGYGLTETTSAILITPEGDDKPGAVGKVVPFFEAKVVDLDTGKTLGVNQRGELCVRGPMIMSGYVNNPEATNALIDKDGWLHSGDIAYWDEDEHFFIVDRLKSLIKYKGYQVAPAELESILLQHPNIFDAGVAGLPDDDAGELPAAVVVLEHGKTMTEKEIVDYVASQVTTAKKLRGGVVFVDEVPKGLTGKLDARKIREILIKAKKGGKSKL

Turning to `Cc1c(-c2ccc(-c3ccc(Cl)c(Cl)c3)o2)nc(-c2ccccc2)c2c1CO[Si]2(C(C)C)C(C)C`, the composite z-score in [1] is 0.466; in test [2], 0.168; in [3] it was -0.0127; in test [4], 0.407; in test [5] it was -0.161; in [6] it was -0.255. Moreover, the composite z-score in the test with Lefty1 is 0.351; in test [8] it was 0.284; in test [10], -0.0882; in [15], -0.107; in test [16] it was -0.179; with Torsin-1A (Homo sapiens) [17], -0.455. For the same compound, the composite z-score in the test with Torsin-1A (Homo sapiens) [18] is -0.474; in [19] it was 0.426. Moreover, the z-score in [7] was -0.777; in [9] it was -0.056 (inactive); in test [11], -0.98 (inactive); in test [12], 0.163 (inactive); in [13] it was -0.882 (inactive); in [14] it was 1.86 (inactive).

For `Cc1ccc(S[C@]2(C(=O)NCCCN(C)C)CC(=O)N(Cc3ccccc3Cl)[C@@H]2c2ccc(CO)cc2I)cc1`, the composite z-score is -0.704 in test [1]; -0.522 in test [2]; 0.404 in [3]; -1.05 in test [4]; -0.667 in [5]; -1.09 in test [6]. For the same compound, the composite z-score with Lefty1 is -0.767; in test [8], 1.17; in test [10] it was -0.256; in test [15], -0.245; in test [16], -0.157; in the test with Torsin-1A (Homo sapiens) [17], -0.601. Moreover, the composite z-score in the test with Torsin-1A (Homo sapiens) [18] was -0.679; in test [19], -0.995. Moreover, the z-score in test [7] is 0.935; in test [9] it was -0.543 (inactive); in test [11], -0.826 (inactive); in [12], 0.601 (inactive); in test [13], 0.0924 (inactive); in test [14], 0.752 (inactive).

For the compound `C=CCC(OC(C)=O)[C@@H]1[C@@H](N(Cc2ccc(-c3cccc(C(F)(F)F)c3)o2)C(=O)Cc2ccc(F)cc2)c2cc(OCCCO)ccc2N1C(=O)c1ccc2ccccc2n1` (stereo not given in full), the composite z-score in test [1] was -0.255; in [2], -0.732; in test [3] it was -0.153; in test [4], -1.12; in test [5], 0.67; in test [6] it was -0.0898. Besides, the composite z-score in the test with Lefty1 is -0.286; in test [8], -0.375; in test [10] it was -0.123; in [15] it was -0.127; in [16] it was -0.176; with Torsin-1A (Homo sapiens) [17], -0.187. Besides, the composite z-score was -0.326 with Torsin-1A (Homo sapiens) [18] and 0.244 in test [19]. Further, the z-score was 0.898 in test [7]; -0.1 (inactive) in [9]; -0.0676 (inactive) in test [11]; -0.147 (inactive) in [12]; 0.134 (inactive) in test [13]; 1.5 (inactive) in test [14].

As for `C[C@]1(C(=O)NCC(F)(F)F)c2ccccc2C(=O)N(Cc2ccc(OC(F)(F)F)cc2)[C@H]1c1ccc(CO)cc1`, the composite z-score in test [1] stood at 0.781; in test [2], 0.269; in test [3] it was 0.273; in [4], 0.0709; in test [5], 1.13; in test [6], 0.358. Moreover, the composite z-score was 0.369 in the test with Lefty1; 0.314 in test [8]; -0.151 in [10]; 0.0803 in test [15]; -0.128 in test [16]; -0.906 in the test with Torsin-1A (Homo sapiens) [17]. Further, the results for the composite z-score (with Torsin-1A (Homo sapiens) [18]; in test [19]) were 0.7 and 0.31, respectively. In addition, the z-score is -0.274 in test [7]; -0.219 (inactive) in test [9]; -2.8 (inactive) in test [11]; 0.382 (inactive) in test [12]; 0.324 (inactive) in test [13]; 1.3 (inactive) in test [14].

Take `CC(C)[C@@H](C(=O)O)n1cc(-c2ccccc2)nn1`: the composite z-score is 0.808 in test [1]; 1.14 in test [2]; 0.866 in test [3]; 0.924 in test [4]; 0.098 in [5]; 0.112 in test [6]. Further, the composite z-score in the test with Lefty1 was -0.0617; in [8], 1.15; in test [10], 0.0953; in [15], 1.23; in test [16], 0.019; in the test with Torsin-1A (Homo sapiens) [17], 0.466. Besides, the composite z-score amounted to 1.16 in the test with Torsin-1A (Homo sapiens) [18] and 0.128 in [19]. Besides, the z-score in [7] was -0.138; in test [9], 0.131 (inactive); in test [11], 0.0466 (inactive); in [12], 0.69 (inactive); in test [13] it was 0.251 (inactive); in [14], 0.0824 (inactive).

Values taken from PubChem BioAssay.
